# Test results from PubChem BioAssay (EPA / NIEHS).
# Records with an inconclusive call do not appear. Active and inactive are the calls of the source. How the source made its calls, unless noted: active means hit-call score of the fitted dose curve at least 0.9, where 1 is the maximum; inconclusive means response in the unintended direction; inactive means score below 0.9.
# Experiments:
# [1] = target: Androgen receptor (Homo sapiens) (UniProt P10275); experiment: ATG_AR_TRANS: Attagene TRANS-FACTORIAL HepG2 Assay for human Androgen Receptor (AR) (AID 2282973); conditions: HepG2 Attagene TRANS-FACTORIAL AR reporter transcription
# How it was run: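 HepG2 cells transiently transfected with AR-Gal4 chimera and GAL4-UAS reporter units; chemical exposure 24 h. Reporter mRNA quantified by RT-PCR with fluorescent labelling and capillary electrophoresis; gain-of-signal fitted against DMSO.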
# [2] = system: rat Monoamine Oxidase, MAO-A, Central (MAOAC), gene 29253; experiment: NVS_ENZ_rMAOAC: NovaScreen (NVS) Enzymatic Assay for rat Monoamine Oxidase, MAO-A, Central (MAOAC) (AID 2283243);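 further: potency refers to inhibition seen as signal drop below DMSO baseline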
# How it was run: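 Scintillation read-out of MAO-A activity in rat brain lysate, 1.5 h post-dosing. Primary single-concentration screen: 25 uM, duplicate; actives re-tested in concentration series. DMSO = negative control/baseline.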
# [3] = ATG_M_32_XSP2: Attagene TRANS-FACTORIAL Multi-Species (XSP2) HepG2 Assay for M19 Transcription Factor (Internal Marker) (AID 2283826)
# How it was run: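 HepG2 cells transiently transfected with GAL4-UAS reporter units; XSP2 panel included 3 nM 6-alpha-fluorotestosterone and 1.5 nM norgestrel for androgen receptor stimulation. Reporter mRNA read 24 h post-dosing by RT-PCR/capillary electrophoresis; fitted upward versus DMSO.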
# [4] = Tanguay_ZF_120hpf_MUSC: Oregon State University Tanguay Lab 120 Hour Post-fertilization zebrafish Assay for Muscle Malformation (AID 2284401; active means hit-call score of the fitted dose curve at least 0.9, where 1 is the maximum; inactive means score below 0.9)
# How it was run: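 Scored as a binary brightfield endpoint at 120 hpf, fitted versus DMSO. Single dechorionated wild-type (Tropical 5D) zebrafish embryos per well, statically exposed at 28C from 6 hpf onward with final DMSO 0.64%.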
# [5] = target: Norway rat Vesicular Monoamine Transporter (VMAT2), neurotransmitter transporter, Slc18a2 (gene 25549) (UniProt Q01827); experiment: NVS_TR_rVMAT2: NovaScreen (NVS) Transporter Assay for Norway rat Vesicular Monoamine Transporter (VMAT2), neurotransmitter transporter (AID 2283376);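 further: actives lower the bound radioligand signal below the DMSO level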
# How it was run: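 Filter-based scintillation counting of radioligand bound to rat forebrain-derived VMAT2 protein, cell-free, 1 h post-dose. Signal loss relative to DMSO control scored; single-concentration duplicate screen (25 uM) followed by concentration-response testing of actives.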
# [6] = target: Bile acid receptor (Homo sapiens) (UniProt Q96RI1); experiment: NVS_NR_hFXR_Agonist: NovaScreen (NVS) Nuclear Receptor Binding Assay for human Farnesoid X Receptor Agonism (FXR) (AID 2283347)
# How it was run: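 Agonist-mode FXR assay read by time-resolved FRET 1 h after compound addition, using isolated human receptor protein without cells. Duplicate 25 uM single-point primary screen, concentration series for confirmed actives; DMSO as baseline.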
# [7] = CCTE_Harrill_HTTr_Apoptosis_PRF_DMEM_12hr: (Pilot) CCTE's 12-hour Apoptosis Assessment for the High-Throughput Transcriptomics (HTTr) Platform, in MCF-7 cells cultured in phenol red-free DMEM + 10% charcoal-stripped fetal bovine serum, Harrill Lab (AID 2283985; active means hit-call score of the fitted dose curve at least 0.9, where 1 is the maximum; inactive means score below 0.9)
# How it was run: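 Caspase-3/7 activity by CellEvent Green high content imaging after 12 h compound exposure (eight concentrations) in MCF-7 grown in phenol red-free DMEM plus 10% charcoal-stripped serum; DMSO as baseline.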
# [8] = TOX21_TRB_BLA_Agonist_Followup_viability: Viability Assessment in the Tox21 Thyroid Hormone Receptor beta Agonism Beta-lactamase (BLA) Follow-Up Assay (AID 2283956)
# How it was run: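 Viability was read as CellTiter-Glo luminescence in the same wells as the TRb-bla agonist read-out. HEK293T GAL4-TRb LBD cells were treated for 18 h (37C, 5% CO2) at 11 concentrations in triplicate. Fits were bidirectional versus DMSO baseline.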
# [9] = target: Voltage-dependent N-type calcium channel subunit alpha-1B (Rattus norvegicus) (UniProt Q02294); experiment: NVS_IC_rCaChN: NovaScreen (NVS) Ion Channel Assay for rat Calcium Channel, Type N (CaChN) (AID 2283317)
# [10] = target: rat Corticotropin Releasing Factor Receptor (CRF), Crhr1 (gene 58959) (UniProt P35353); experiment: NVS_GPCR_rCRF: NovaScreen (NVS) G Protein-Coupled Receptor Assay for rat Corticotropin Releasing Factor Receptor (CRF) (AID 2283300)
# How it was run: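 Single-concentration (25 uM, duplicate) radioligand binding on rat cortical membrane preparations, counted by scintillation after 2 h. Activity scored as signal loss relative to DMSO negative control.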
# [11] = target: rat Oxytocin Receptor (OXT), Oxtr (gene 25342) (UniProt P70536); experiment: NVS_GPCR_rOXT: NovaScreen (NVS) G Protein-Coupled Receptor Assay for rat Oxytocin Receptor (OXT) (AID 2283330)
# How it was run: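 Binding to rat uterine membrane receptor was followed by scintillation counting of filter-trapped radioligand after 1 h. A 25 uM duplicate single-point screen preceded concentration series with a top of 50 uM. Signal loss was analysed relative to DMSO.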
# Androgen receptor (Homo sapiens), sequence (P10275 whole entry, looked up, the tested form may be a part): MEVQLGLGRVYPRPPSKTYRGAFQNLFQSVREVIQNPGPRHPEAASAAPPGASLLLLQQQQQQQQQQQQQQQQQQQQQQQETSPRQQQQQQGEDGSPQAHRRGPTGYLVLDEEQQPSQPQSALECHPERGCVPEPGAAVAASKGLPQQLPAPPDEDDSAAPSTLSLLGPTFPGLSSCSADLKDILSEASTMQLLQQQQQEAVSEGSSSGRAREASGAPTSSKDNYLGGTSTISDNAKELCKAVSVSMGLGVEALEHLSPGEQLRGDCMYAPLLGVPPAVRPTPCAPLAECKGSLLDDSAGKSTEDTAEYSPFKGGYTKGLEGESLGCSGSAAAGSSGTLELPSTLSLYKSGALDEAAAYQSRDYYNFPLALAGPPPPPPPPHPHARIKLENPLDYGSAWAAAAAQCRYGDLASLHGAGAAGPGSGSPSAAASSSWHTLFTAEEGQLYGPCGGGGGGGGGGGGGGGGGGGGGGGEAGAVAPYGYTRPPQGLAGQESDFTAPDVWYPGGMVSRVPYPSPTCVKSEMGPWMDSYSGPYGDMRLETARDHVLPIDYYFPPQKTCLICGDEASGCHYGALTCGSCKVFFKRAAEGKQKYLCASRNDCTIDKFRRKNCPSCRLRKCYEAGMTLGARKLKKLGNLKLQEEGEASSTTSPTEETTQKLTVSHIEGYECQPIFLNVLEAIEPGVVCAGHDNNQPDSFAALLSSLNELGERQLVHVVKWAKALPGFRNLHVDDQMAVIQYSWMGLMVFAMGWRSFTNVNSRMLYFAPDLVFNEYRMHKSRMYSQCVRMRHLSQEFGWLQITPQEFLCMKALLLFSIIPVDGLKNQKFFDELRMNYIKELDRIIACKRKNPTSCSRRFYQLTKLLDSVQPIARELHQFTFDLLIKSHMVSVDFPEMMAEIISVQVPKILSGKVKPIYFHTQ
# Norway rat Vesicular Monoamine Transporter (VMAT2), neurotransmitter transporter, Slc18a2 (gene 25549), sequence (Q01827 whole entry, looked up): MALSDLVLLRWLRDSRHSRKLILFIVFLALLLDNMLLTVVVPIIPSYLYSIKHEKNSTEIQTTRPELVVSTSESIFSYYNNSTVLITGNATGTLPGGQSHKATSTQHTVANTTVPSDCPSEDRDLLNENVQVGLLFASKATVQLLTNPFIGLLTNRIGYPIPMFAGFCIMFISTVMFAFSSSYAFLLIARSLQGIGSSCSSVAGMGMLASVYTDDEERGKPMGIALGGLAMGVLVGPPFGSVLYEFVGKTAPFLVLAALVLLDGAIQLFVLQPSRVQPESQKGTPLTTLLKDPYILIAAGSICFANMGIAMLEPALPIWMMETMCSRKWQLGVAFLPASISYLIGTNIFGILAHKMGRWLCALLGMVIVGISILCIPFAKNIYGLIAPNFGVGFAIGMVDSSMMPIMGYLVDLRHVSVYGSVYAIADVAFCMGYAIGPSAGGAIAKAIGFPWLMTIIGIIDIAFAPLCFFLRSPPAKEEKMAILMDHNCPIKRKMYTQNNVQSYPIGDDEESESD
# Bile acid receptor (Homo sapiens), sequence (Q96RI1 whole entry, looked up): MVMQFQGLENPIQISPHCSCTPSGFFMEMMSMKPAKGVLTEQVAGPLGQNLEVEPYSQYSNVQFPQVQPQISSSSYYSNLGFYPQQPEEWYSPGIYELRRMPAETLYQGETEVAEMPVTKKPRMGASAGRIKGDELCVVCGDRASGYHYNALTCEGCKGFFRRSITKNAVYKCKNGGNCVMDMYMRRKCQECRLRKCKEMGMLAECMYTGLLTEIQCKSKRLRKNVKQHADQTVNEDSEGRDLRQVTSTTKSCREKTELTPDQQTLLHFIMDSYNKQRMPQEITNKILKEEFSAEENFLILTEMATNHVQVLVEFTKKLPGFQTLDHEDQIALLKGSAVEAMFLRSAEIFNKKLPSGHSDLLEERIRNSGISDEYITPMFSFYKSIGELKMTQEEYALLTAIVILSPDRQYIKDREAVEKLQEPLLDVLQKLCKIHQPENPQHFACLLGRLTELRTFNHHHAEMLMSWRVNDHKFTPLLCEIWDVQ
# rat Oxytocin Receptor (OXT), Oxtr (gene 25342), sequence (P70536 whole entry, looked up): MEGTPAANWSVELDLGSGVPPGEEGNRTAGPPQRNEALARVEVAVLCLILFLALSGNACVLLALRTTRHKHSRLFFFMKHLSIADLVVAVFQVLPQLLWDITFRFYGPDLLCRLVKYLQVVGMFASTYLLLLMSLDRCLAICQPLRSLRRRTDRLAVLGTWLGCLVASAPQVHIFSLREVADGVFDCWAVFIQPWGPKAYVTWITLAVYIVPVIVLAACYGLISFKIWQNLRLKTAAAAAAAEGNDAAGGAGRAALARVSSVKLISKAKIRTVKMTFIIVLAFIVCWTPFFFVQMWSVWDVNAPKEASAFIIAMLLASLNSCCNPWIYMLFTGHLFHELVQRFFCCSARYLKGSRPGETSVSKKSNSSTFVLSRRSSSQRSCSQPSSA
# rat Corticotropin Releasing Factor Receptor (CRF), Crhr1 (gene 58959), sequence (P35353 whole entry, looked up): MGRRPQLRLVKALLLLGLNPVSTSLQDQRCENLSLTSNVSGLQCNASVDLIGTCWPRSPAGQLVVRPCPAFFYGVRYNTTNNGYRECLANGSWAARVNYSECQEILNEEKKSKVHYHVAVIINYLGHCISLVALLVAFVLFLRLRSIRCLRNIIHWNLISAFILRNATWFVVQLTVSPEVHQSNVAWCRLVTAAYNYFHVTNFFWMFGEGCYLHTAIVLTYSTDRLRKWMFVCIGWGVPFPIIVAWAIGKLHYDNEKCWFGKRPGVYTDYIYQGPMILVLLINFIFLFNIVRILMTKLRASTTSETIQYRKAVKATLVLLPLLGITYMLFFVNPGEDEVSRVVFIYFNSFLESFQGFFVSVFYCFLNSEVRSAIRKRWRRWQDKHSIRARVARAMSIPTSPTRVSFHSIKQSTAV
smiles,measurement,setting,value
Cc1c2ccccc2c(C)c2c1ccc1ccccc12,outcome,[1],inactive
same,outcome,[2],inactive
same,outcome,[3],inactive
Cc1ccc(S(=O)(=O)OCC(F)(F)C(F)(F)C(F)(F)C(F)(F)C(F)(F)C(F)F)cc1,outcome,[1],inactive
same,outcome,[4],inactive
CC(=O)S[C@@H]1CC2=CC(=O)CC[C@]2(C)[C@H]2CC[C@@]3(C)[C@@H](CC[C@@]34CCC(=O)O4)[C@H]12,outcome,[1],inactive
same,outcome,[5],inactive
CN1CCN(C)CC1,outcome,[1],inactive
same,outcome,[5],inactive
c1ccc2c(c1)ccc1ccccc12,outcome,[1],inactive
same,outcome,[5],inactive
same,outcome,[3],inactive
CCCCOC(=O)c1ccc(O)cc1,outcome,[1],inactive
same,outcome,[6],inactive
CC(C)OC(=O)C(C)(C)Oc1ccc(C(=O)c2ccc(Cl)cc2)cc1,outcome,[1],inactive
same,AC50,[6],25 µM (active)
same,outcome,[7],inactive
CCCCCc1ccc(O)cc1,outcome,[1],inactive
same,AC50,[2],17.3 µM (active)
CCCCCCCCCCC,outcome,[1],inactive
same,outcome,[8],inactive
CCCCCCCCC(C)=O,outcome,[1],inactive
same,outcome,[5],inactive
O=c1cc(-c2ccccc2)oc2cc(O)cc(O)c12,outcome,[1],inactive
same,outcome,[3],inactive
FC(F)(F)C(F)(F)C(F)(F)N(C(F)(F)C(F)(F)C(F)(F)F)C(F)(F)C(F)(F)C(F)(F)F,outcome,[1],inactive
same,outcome,[4],inactive
NC(=O)C(F)(F)C(F)(F)C(F)(F)C(F)(F)C(F)(F)C(F)(F)C(F)(F)F,outcome,[1],inactive
same,outcome,[4],inactive
C=C1C[C@H]2[C@@H]3C=C(C)C4=CC(=O)CC[C@]4(C)[C@H]3CC[C@]2(C)[C@@]1(OC(C)=O)C(C)=O,outcome,[1],inactive
same,outcome,[3],inactive
O=S(=O)(OCC(F)F)C(F)(F)F,outcome,[1],inactive
same,outcome,[4],inactive
O=C(O)CCC(F)(F)C(F)(F)C(F)(F)C(F)(F)C(F)(F)F,outcome,[1],inactive
same,outcome,[4],inactive
CCOc1ccc(NC(C)=O)cc1,outcome,[1],inactive
same,AC50,[2],21 µM (active)
FC(F)(F)C(F)(F)CNCC(F)(F)C(F)(F)F,outcome,[1],inactive
same,outcome,[4],inactive
CCC(=C(c1ccc(O)cc1)c1ccc(OCCN(C)C)cc1)c1ccccc1,outcome,[1],inactive
same,outcome,[9],inactive
same,AC50,[5],0.626 µM (active)
same,AC50,[7],80.6 µM (active)
CCN(CC)c1ccc(C=O)c(O)c1,outcome,[1],inactive
same,AC50,[2],17.5 µM (active)
same,outcome,[5],inactive
OCCC(F)(F)C(F)(F)C(F)(F)C(F)(F)C(F)(F)C(F)(F)C(F)(F)C(F)(F)F,outcome,[1],inactive
same,outcome,[10],inactive
same,outcome,[4],inactive
C=CC(=O)OCC(F)(F)C(F)(F)C(F)(F)C(F)(F)COC(=O)C=C,outcome,[1],inactive
same,outcome,[4],inactive
NCCOCCOCCN,outcome,[1],inactive
same,outcome,[11],inactive
CNS(=O)(=O)C(F)(F)C(F)(F)C(F)(F)C(F)(F)C(F)(F)C(F)(F)C(F)(F)C(F)(F)F,outcome,[1],inactive
same,outcome,[4],inactive
CC1=C(C)S(=O)(=O)CCS1(=O)=O,outcome,[1],inactive
same,outcome,[5],inactive
O=C(O)C(F)(OC(F)(F)C(F)(OC(F)(F)C(F)(F)C(F)(F)F)C(F)(F)F)C(F)(F)F (centres undefined),outcome,[1],inactive
same,outcome,[4],inactive
CSc1ccc(O)cc1C,outcome,[1],inactive
same,AC50,[2],15.7 µM (active)
Cc1cnccn1,outcome,[1],inactive
same,outcome,[5],inactive
FC(F)(F)C(F)(F)C(F)(F)C(F)(F)C(F)(F)C(F)(F)CC[Si](Cl)(Cl)Cl,outcome,[1],inactive
same,outcome,[4],inactive
C=CCc1cc(S(=O)(=O)c2ccc(O)c(CC=C)c2)ccc1O,outcome,[1],inactive
same,outcome,[3],inactive
CC(=N[Si](C)(C)C)O[Si](C)(C)C,outcome,[1],inactive
same,outcome,[5],inactive
CCCCCCc1ccc(O)cc1O,outcome,[1],inactive
same,AC50,[2],16.5 µM (active)
O=C(CC(=O)C(F)(F)C(F)(F)C(F)(F)F)c1cccs1,outcome,[1],inactive
same,outcome,[4],inactive
O=C1CCC(=O)N1,outcome,[1],inactive
same,outcome,[5],inactive
Oc1ccc(/C=C/c2cc(O)cc(O)c2)cc1,outcome,[1],inactive
same,AC50,[2],1.58 µM (active)
same,AC50,[5],21 µM (active)
OCCC(F)(F)C(F)(F)C(F)(F)C(F)(F)F,outcome,[1],inactive
same,outcome,[4],inactive
Cc1cc(F)ccc1-c1cc(N2CC[C@@H](O)[C@H]2CO)ncc1N(C)C(=O)C(C)(C)c1cc(C(F)(F)F)cc(C(F)(F)F)c1,outcome,[1],inactive
same,AC50,[5],11.7 µM (active)
C=CC(F)(F)C(F)(F)C(F)(F)C(F)(F)C(F)(F)C(F)(F)C(F)(F)C(F)(F)F,outcome,[1],inactive
same,outcome,[4],inactive
CN(CCO)S(=O)(=O)C(F)(F)C(F)(F)C(F)(F)C(F)(F)C(F)(F)C(F)(F)C(F)(F)C(F)(F)F,outcome,[1],inactive
same,outcome,[4],inactive
OCC(F)(F)C(F)(F)C(F)(F)CO,outcome,[1],inactive
same,outcome,[4],inactive
O=P(O)(O)CCC(F)(F)C(F)(F)C(F)(F)C(F)(F)C(F)(F)C(F)(F)C(F)(F)C(F)(F)F,outcome,[1],inactive
same,outcome,[4],inactive
O=S(=O)(O)CCC(F)(F)C(F)(F)C(F)(F)C(F)(F)C(F)(F)C(F)(F)C(F)(F)C(F)(F)F,outcome,[1],inactive
same,outcome,[4],inactive
FC(F)(F)C(F)(F)C(F)(F)C(F)(F)C(F)(F)C(F)(F)C(F)(F)Br,outcome,[1],inactive
same,outcome,[4],inactive
